Screening results: PubChem, National Center for Advancing Translational Sciences (NCATS)
Most compounds without a hit are left out; they make up all but 3.3% or so of the library.
Tau fluor cs – counter-screen for tau fibril formation inhibitors. tau K18 P301L Alexa594 fluorescence, heparin fibrillization. Potency, µM (top dose mostly 57.7 µM). 280,000 compounds, 0.93% hits. AID 1463; further: nearly all actives have a fitted effect of over 55% in size
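Human K18 P301L tau (15 uM unlabeled plus 0.24 uM Alexa 594-labeled, final) in 100 mM sodium acetate pH 7 was mixed with compound and 20 uM heparin and incubated 6 hr at 37 C.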
NPSR antagonist – blocks cAMP signaling of the human neuropeptide S receptor | CHO-NPSR cells, cAMP TR-FRET, antagonist mode | Potency, µM (highest dose often 38.3 µM), actives largely listed as inhibitors | 220,000 compounds, 1% hits | AID 1461; further: nearly all actives have a fitted effect of over 50% in size
Target sequence (Q6W5P4 whole entry, looked up): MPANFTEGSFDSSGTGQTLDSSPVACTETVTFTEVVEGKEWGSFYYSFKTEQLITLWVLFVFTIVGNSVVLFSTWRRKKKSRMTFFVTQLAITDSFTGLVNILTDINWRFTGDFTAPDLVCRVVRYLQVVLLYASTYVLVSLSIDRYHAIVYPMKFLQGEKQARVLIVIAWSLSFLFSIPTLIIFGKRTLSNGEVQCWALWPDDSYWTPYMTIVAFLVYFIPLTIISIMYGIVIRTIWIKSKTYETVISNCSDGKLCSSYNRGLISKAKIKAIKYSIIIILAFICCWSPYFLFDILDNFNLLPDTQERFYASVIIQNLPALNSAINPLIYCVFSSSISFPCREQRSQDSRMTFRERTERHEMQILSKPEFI
Tau FP inhib – tau fibrillization inhibition (FP) | P10636 | K18 P301L tau heparin fibrillization, Alexa594 FP, 6 h | Potency, µM (top dose mostly 57.7 µM), usual class: inhibitors | 280,000 compounds, 0.39% hits | AID 1468; further: nearly all actives have a fitted effect of over 55% in size
Target sequence (P10636 561-689 P618L limits assumed): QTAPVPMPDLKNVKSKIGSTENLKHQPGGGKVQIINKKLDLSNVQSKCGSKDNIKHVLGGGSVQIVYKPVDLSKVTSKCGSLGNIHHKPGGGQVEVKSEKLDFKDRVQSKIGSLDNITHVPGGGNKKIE
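K18 P301L tau (15 uM unlabeled/0.24 uM Alexa 594-labeled, final) + compound + heparin 20 uM final; 100 mM NaOAc pH 7; 6 hr 37 C; ThT 30 uM final added, 1 hr RT; FP ex 555/em 632 nm.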
Luc counter – Kinase-Glo luciferase inhibition (counter-screen); AID 1379; Potency, µM (series often up to 38.3 µM), most hits filed as inhibitors; Kinase-Glo luciferase, ATP luminescence, 8 min; 200,000 compounds, 0.28% hits; further: nearly all actives have a fitted effect of over 60% in size
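Substrate mix (final 50 mM imidazole pH 7.2, 50 mM KCl, 7 mM MgCl2, 10 uM ATP, 0.01% Tween 20, 0.05% BSA) plus pin-tool compound, then Kinase-Glo detection mix; 8 min ambient, luminescence read.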
Tau ThT inhib – tau fibrillization inhibition (ThT binding); 270,000 compounds, 2.1% hits; P10636; recombinant tau K18 P301L, heparin-induced fibrillization, ThT fluorescence; Potency, µM (doses to about 57.4 µM), usual class: inhibitors; further: nearly all actives have a fitted effect of over 55% in size
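ThT emission at 510 nm, taken 1 hr after adding 30 uM dye, quantifies aggregates formed when 20 uM heparin acts on human tau K18 P301L for 6 hr at 37 C.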
A number is an active result; 0 = inactive; ? = inconclusive; - = no result shown; [ ] = dose if it differs, or a comment. The call rests on the fitted dose curve; in most records, active means well fitted curve in the direction sought with a large enough effect; inconclusive means small, poorly fitted or top-dose-only effect, or another doubt; inactive means no such curve, though single readings can be large; an effect the other way counts as inactive or inconclusive.

SMILES	Tau fluor cs	NPSR antagonist	Tau FP inhib	Luc counter	Tau ThT inhib
O=C(Nc1ccccc1)Nc1ccc(Br)c(Cl)c1	?	0	14.1µM	0	?
CN1CCSc2ccc(C(=O)Nc3cccc(F)c3)cc21	22µM[quencher]	0	?	-	?
O=C(CSCc1ccccc1)N=Nc1c(O)[nH]c2ccccc12	0	0	0	0	?
CCc1cccc(NC(=O)C2CCCN2S(=O)(=O)c2ccc3nc(-c4ccccc4)[nH]c3c2)c1 (stereo not drawn)	14.1µM[quencher]	-	31.6µM	-	0
Cc1ccc(Cl)cc1N1CCN(C(=O)c2c(C)oc3ncnc(N4CCOCC4)c23)CC1	0	-	0	-	0
Cc1nn(-c2ccccc2)c(Cl)c1/C=N/NC(=O)c1ccccc1NS(=O)(=O)c1cccs1	0	0	0	0	?
CC1=NOC(=O)/C1=C/c1ccc(-c2ccc(Cl)cc2)o1	?	?	0	0	18µM
Cc1ccc(C(O)(C(=O)NN(C(=O)c2ccccc2)c2ccccc2)c2ccc(C)cc2)cc1	0	0	0	0	0
COc1cc(OC)c(NC(=O)CCCn2nc(C)c3sc4ccccc4c3c2=O)cc1Cl	?	-	0	-	?
CN1C=C/C(=C\c2cc[n+](C)c3ccccc23)c2ccccc21	?	13µM	?	0	14µM
Cc1cccc(OCC(=O)Nc2ccc3nc(SCc4ccccc4)sc3c2)c1	0	-	0	-	?
CN(C)c1ccc(/C=C/C(=O)c2ccccc2)cc1[N+](=O)[O-]	?	0	0	0	10µM
CCN1C(=O)[C@@H]2[C@H]3C(=CC[C@@H]2C1=O)C1(OCCCO1)[C@H]1O[C@@H]1[C@H]3O	?	-	?	-	2.8µM
C(=N\NC1=Nc2cccc3cccc1c23)/c1ccccc1	0	0	0	0	2µM
O=[N+]([O-])c1ccccc1NCCNS(=O)(=O)c1ccc(Cl)cc1	0	0	0	0	0
CCOCCCNC(=O)/C(C#N)=C/c1ccc(Cl)c([N+](=O)[O-])c1	0	0	0	0	?
C[C@@H]1CCC2[C@](C)(CO)[C@@H](O)CC[C@]2(C)[C@]12CCC(CO)(CCO)O2 (stereo partly drawn)	0	-	0	0	0
O=C(OC1Cc2c(O)cc(O)cc2OC1c1cc(O)c(O)c(O)c1-c1c(C2Oc3cc(O)cc(O)c3CC2OC(=O)c2cc(O)c(O)c(O)c2)cc(O)c(O)c1O)c1cc(O)c(O)c(O)c1 (stereo not drawn)	14.1µM[quencher]	-	?	0	25.1µM
CC1Cc2ccccc2N1S(=O)(=O)c1cccc(C(=O)NCCCO)c1 (stereo not drawn)	0	0	0	0	0
CCOc1ccccc1NC(=O)c1sc2nc(-c3ccc(OC)cc3)ccc2c1N	3.5µM[quencher]	-	0	-	?
CCCCCn1c(=N)c(S(=O)(=O)c2ccc(C)cc2)cc2c(=O)n3cc(C)ccc3nc21	0	-	0	-	0
CCOC(=O)c1ccc(CN(Cc2ccccc2C)S(=O)(=O)c2ccc(F)c(C(=O)Nc3cccc(OC)c3)c2)cc1	0	-	0	-	0
Cc1ccc(C)c(NC(=S)NCc2ccc3[nH]c4c(c3c2)CCCC4)c1	13µM[quencher]	0	?	0	?
CCOC(=O)c1cnc(Nc2nc3ccccc3o2)nc1CSC(=S)N(CC)CC	0	0.5µM	0	0	?
CCOC(=O)C1CCN(C(=O)c2nn(-c3ccc(C)cc3)c(=O)c3c2c2ccccc2n3C)CC1	0	-	0	-	0
SMILES	Tau fluor cs	NPSR antagonist	Tau FP inhib	Luc counter	Tau ThT inhib
COc1ccc(NC(=O)CSc2nc3c(c(-c4cccs4)c2C#N)CN(C)CC3)cc1OC	25.1µM[quencher]	0	?	0	25.1µM
CCOc1ccc2nc3sc(C(=O)N4CCOCC4)c(N)c3cc2c1	?	0	?	0	7.1µM
CCSc1nc(-c2ccccc2)c(C#N)c(=O)[nH]1	0	0	0	0	0
O=C1NC(=O)c2cc(Nc3ccc(F)cc3)c(Nc3ccc(F)cc3)cc21	14µM[quencher]	-	0	0	13µM
C(=N\NC1=Nc2cccc3cccc1c23)/c1cccnc1	0	0	0	0	2.8µM
Cc1ccc(CNC(=O)CN2CCCN(Cc3ccc(F)cc3)S2(=O)=O)cc1	0	-	0	-	0
O=C(N/N=C/c1cc(Cl)cc([N+](=O)[O-])c1O)NC12CC3CC(CC(C3)C1)C2	?	10µM	0	0	13µM
CC1=NN(c2ccccc2)C(=O)/C1=C/C=C/c1ccc(N(C)C)cc1	2.5µM[quencher]	0	?	13µM	2µM
CC(C)(C)c1cc(/C=C(\C#N)C(N)=S)cc(C(C)(C)C)c1O	?	0	0	0	?
CCOC(=O)c1ccc(N2CC3=C(C2=O)C(c2ccc(OC)cc2)NC(=O)N3C)cc1 (stereo not drawn)	0	-	0	-	0
COc1ccc(-c2nc(SCC(=O)Nc3ccc4c(c3)OCO4)c(-c3ccc(OC)cc3)[nH]2)cc1	?	-	0	-	0
O=[N+]([O-])c1cccc(/C=C/c2nc(C=Nc3ccc4ccccc4c3)c(O)o2)c1	0	0	0	0	2µM
Cc1ccc(Nc2ccc3cc(S(=O)(=O)N4CCC(C)CC4)ccc3n2)c(Cl)c1	?	-	?	-	0
CC(C)NC(=O)c1ccc(-n2c(-c3ccccc3)cc3c2CCCCC3)cc1	?	-	13µM	-	0
CCOC(=O)N1CCc2c(sc3c2C(=O)NC(c2cc(OC)c(OC)c(OC)c2)N3)C1 (stereo not drawn)	0	-	0	-	16µM
Cc1ccc(N2CC(c3nnc(Cc4ccc(F)cc4Cl)o3)CC2=O)cc1 (stereo not drawn)	0	-	0	-	0
CCc1ccc(CNC(=O)c2c(C)oc3ncn(CC(C)C)c(=O)c23)cc1	0	-	0	-	0
C=CCOC(=O)C1=C(C)NC(SCC)=C(C#N)C1c1ccc(Cl)cc1 (stereo not drawn)	?	10µM	0	0	0
Cc1ccc(N=Nc2c(N)nn(-c3ccccc3)c2N)cc1	?	0	0	0	4.5µM
CCCOC(=O)c1ccc(Oc2cn[nH]c2-c2ccc(OCC)cc2O)cc1	8.9µM[quencher]	?	?	0	0
O=c1[nH]nc(CNc2ccc(O)cc2)c2ccccc12	?	0	?	0	31.6µM
C/C(=N\NC(=S)NC1CCCCC1)c1cccs1	0	0	0	0	0
COC(=O)C(C(=O)OC)[C@@H]1c2ccccc2[C@H]2C(=C[C@@H](C)[C@H]3C(=O)N(c4ccccc4)C(=O)[C@H]32)N1C(=O)OC	0[11.6 µM]	-	0[11.6 µM]	0[7.66 µM]	0[11.5 µM]
CC(=O)OC[C@@H]1O[C@@H](O/N=C2/C[C@@H](O)[C@@H](O)[C@@H]3[C@@H]4C(=O)N(C[C@@H]5CCCO5)C(=O)[C@H]4CC[C@H]23)[C@H](OC(C)=O)[C@H](OC(C)=O)[C@@H]1OC(C)=O	0[11.6 µM]	-	0[11.6 µM]	-	0[11.5 µM]
CCOc1ccc(N=Nc2c(=O)[nH]n3c(C)cc(C)nc23)cc1	0	0	0	0	12.6µM
Cc1nc2ccc(S(=O)(=O)CCC(=O)Nc3ccc(C)c(C)c3)cc2s1	0	-	0	-	0
CN(C)Cc1cccc([N+](=O)[O-])c1O	0	0	0	-	0
COC(=O)c1cc(NC(=S)NCc2ccc(Cl)cc2)cc(C(=O)OC)c1	14µM[quencher]	0	18µM	0	0
